According to PubChem BioAssay (NCI):
This is part of a sample that, as a whole, favours compounds with a hit. Of some 79,000 tested, about 15% had one in any assay. The source made the active and inactive calls. Rule as the data show it: active = growth inhibition above about 70%; inactive = the rest.

Columns and labels:
[1] = NCI Yeast Anticancer Drug Screen. Data for the rad50 strain (AID 155);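 also: 0% = growth of vehicle-only cultures of the same strain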; details: S. cerevisiae rad50 strain growth inhibition; at 50.0 µM; active compounds read high
Method in brief: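 A DNA repair-deficient yeast mutant serves as the test organism; compound-induced growth inhibition is calculated against vehicle-treated cells.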

[2] = NCI Yeast Anticancer Drug Screen. Data for the mec2-1 strain (AID 157); details: S. cerevisiae mec2-1 strain, at 50.0 µM, active compounds read high
Method in brief: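 Cells of the genetically defined mec2-1 yeast strain are incubated with test compound. Inhibition of growth is calculated against vehicle-treated controls.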

[3] = NCI Yeast Anticancer Drug Screen. Data for the sgs1 mgt1 strain (AID 161);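 also: 0% = growth of cultures given vehicle only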; details: S. cerevisiae sgs1 mgt1 strain, at 50.0 µM, active compounds read high
Method in brief: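 Mutant yeast exposed to compound; growth scored against vehicle-only wells.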

[4] = NCI Yeast Anticancer Drug Screen. Data for the cln2 rad14 strain (AID 165);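 also: 0% = growth equal to vehicle treated cultures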; details: S. cerevisiae cln2 rad14 strain, at 50.0 µM, active compounds read high
Method in brief: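 The screen exposed genetically defined yeast (cln2 rad14) to test compounds and scored growth inhibition relative to vehicle-treated controls.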

[5] = NCI Yeast Anticancer Drug Screen. Data for the bub3 strain (AID 167); details: S. cerevisiae bub3 mutant strain, at 50.0 µM, active compounds read high
Method in brief: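 Inhibition values come from growth of compound-treated mutant yeast normalised to vehicle-treated controls.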

[6] = NCI Yeast Anticancer Drug Screen. Data for the mlh1 rad18 strain (AID 175); details: S. cerevisiae mlh1 rad18 strain growth inhibition; at 50.0 µM; active compounds read high
Method in brief: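 Compound-treated yeast growth, normalised to vehicle controls. Strain bears defined DNA repair mutations.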

Measured: growth inhibition

Cc1cccc(C(=O)C(O)c2cccc(C)n2)n1 (stereo not drawn)
inactive: [1] 7.75% | [2] -18.4% | [3] -1.55% | [4] 8.2% | [5] -20.3% | [6] 4.4%

O=S(CCCl)c1ccccc1 (stereo not drawn)
inactive: [1] -8.3% | [2] -13.2% | [3] 3.35% | [4] 10.4% | [5] -7.05% | [6] 4.9%

CC(=O)N(C)c1ccc(Nc2cc(S(=O)(=O)O)c(N)c3c2C(=O)c2ccccc2C3=O)cc1
inactive: [1] -20.2% | [2] -14.1% | [3] -27.4% | [4] -13.8% | [5] -37.3% | [6] -4.25%

CSCCC(NC(=O)OCc1ccccc1)P(=O)(O)c1ccccc1 (stereo not drawn)
inactive: [1] -56% | [2] -41.1% | [3] -34% | [4] 13.2% | [5] 14.8% | [6] -11%

O=C(COc1ccc(Cl)cc1)NC(CO)(CO)CO
inactive: [1] 22.1% | [2] 16.3% | [3] 18.9% | [4] 43% | [5] 17.1% | [6] 10.8%

CCOC(=O)N(C)C(=C(F)F)C(F)(F)F
inactive: [1] 9.1% | [2] -0.1% | [3] 10.8% | [4] 33.6% | [5] 12.4% | [6] -26.1%

NC(N)=NC(N)=NCc1ccccc1
inactive: [1] 5.45% | [2] -2.45% | [3] 4.3% | [4] 12.7% | [5] 1.85% | [6] 0.85%

O=S(=O)(O)c1ccc(-c2nc3ccccc3[nH]2)cc1
inactive: [1] 1.6% | [2] 8.5% | [3] 4.65% | [4] 6% | [5] 28.2% | [6] -18.9%

O=C1C2=C(CCC2)C(=O)N1c1ccc(N2C(=O)C3=C(CCC3)C2=O)cc1
inactive: [1] -12.6% | [2] -4.55% | [3] -16.2% | [4] -15.4% | [5] -10.6% | [6] -13.2%

COc1ccccc1-c1cc(=O)c2c(C)cc(C)nc2[nH]1
inactive: [1] -15.8% | [2] -16.1% | [3] -0.6% | [4] -20.3% | [5] 6.25% | [6] 1.65%

CC(=O)OC12c3ccccc3C(c3ccccc31)C1C(=O)N(c3ccccc3O)C(=O)C12 (stereo not drawn)
inactive: [1] -15.8% | [2] -17.4% | [3] -4.15% | [4] 6.2% | [5] -5.4% | [6] 7.7%

C=C1CC(CCCCC2CC(=C)C(=O)O2)OC1=O (stereo not drawn)
inactive: [1] 1.45% | [2] -15.8% | [3] -8.1% | [4] -104% | [5] -12.7% | [6] -24.6%

O=C(O)/C=C(/C(=O)O)c1cccn1Cc1ccccc1
inactive: [1] 6.7% | [2] 14.2% | [3] 19.6% | [4] 17.4% | [5] 13.4% | [6] 16.4%

Oc1ccc2ccccc2c1C=Nc1ccc(SSc2ccc(N=Cc3c(O)ccc4ccccc34)cc2)cc1
inactive: [1] -6.6% | [2] -10.1% | [3] -19.6% | [4] -59.5% | [5] 0.9% | [6] -3.1%

CCCCCCCCCCCCCCCCS(=O)(=O)N/N=C/c1ccccc1O
inactive: [1] 25.9% | [2] 26.2% | [3] 30.2% | [4] 18.2% | [5] 6.2% | [6] 20.2%

O=c1[nH]c2cc(Cl)c(Cl)cc2c2ccc(Cl)cc12
inactive: [1] 12.2% | [2] -5.55% | [3] -0.35% | [4] -38% | [5] -15.6% | [6] -14.1%

Cc1ccc(OC/C=N\N=C(N)N)cc1C
inactive: [1] -7.9% | [2] 16.4% | [3] 41.3% | [4] -6% | [5] 8.3% | [6] 17.1%

COc1cc(/C=C(\C#N)C(N)=C(C#N)C#N)cc(O)c1O
inactive: [1] -32.5% | [2] -20.8% | [3] -19.6% | [4] 0.65% | [5] -24.3% | [6] -18.8%

Oc1cc(CN2COc3ccccc32)c(O)cc1CNC1CCCCC1
inactive: [1] -6.65% | [2] -4.95% | [3] -25.6% | [4] 62.5% | [5] -33.7% | [6] -12.3%

O=[N+]([O-])c1ccccc1C=Nc1ccccc1O
inactive: [1] 56.4% | [2] 44.5% | [3] 52.8% | [4] 24.9% | [6] 66%
active: [5] 75%

O=C(O)C(C(=O)O)C1CCCCCC1
inactive: [1] -34.4% | [2] -6.6% | [3] -17.9% | [4] -29.9% | [5] -1.9% | [6] 14.2%

CSc1nc2c([nH]1)c(=O)n(C)c(=O)n2C
inactive: [1] 8.8% | [2] 21.4% | [3] 8.4% | [4] -1.8% | [5] 16.8% | [6] 7.1%

Cc1ccc(S(=O)(=O)Nc2ccc(O)cc2)cc1
inactive: [1] -11.2% | [2] -15.2% | [3] -15.2% | [4] -27% | [5] -7.6% | [6] -5.4%

O=C1Cc2c([nH]c3ccccc23)-c2cc(Br)ccc2N1
inactive: [1] 13.4% | [2] 6.85% | [3] -2% | [4] 2.9% | [5] 31.6% | [6] 2.9%

COc1ccc2c(c1)CCC1C2CCC2(C)C(=O)C(n3cnc4c(=S)nc[nH]c43)CC12 (stereo not drawn)
inactive: [1] 42.3% | [2] 24.4% | [3] 50% | [4] 34.5% | [5] 14.2% | [6] 51.8%

NC(N)=NCCCCC(=O)Nc1ccc(S(N)(=O)=O)cc1
inactive: [1] 6.15% | [2] -0.65% | [3] -13.2% | [4] -6.15% | [5] -3.75% | [6] -19.2%

O=[N+]([O-])c1ccccc1S(=O)(=O)N(CCCCCN(S(=O)(=O)c1ccccc1[N+](=O)[O-])S(=O)(=O)c1ccccc1[N+](=O)[O-])S(=O)(=O)c1ccccc1[N+](=O)[O-]
inactive: [1] -5.75% | [2] -5.95% | [3] 10.8% | [4] 20.6% | [5] -27.9% | [6] -11.4%

Cc1cccnc1N
inactive: [1] -9.4% | [2] -31.6% | [3] 5.3% | [4] -11.6% | [5] -1.15% | [6] 14.7%

COc1ccc2oc(=N)c(C(=O)NCc3ccccc3)cc2c1
inactive: [1] -4% | [2] -0.85% | [3] -19.1% | [4] -6.35% | [5] -34.1% | [6] -24.6%

CC1C[C@]2(C)C(=O)N(c3ccccc3)C(=N)[C@@H]2N(C)c2ccccc21 (stereo partly drawn)
inactive: [1] -14.2% | [2] 6.7% | [3] -3.55% | [4] -4.15% | [5] 25.9% | [6] -15.8%

O=C(O)C(Cc1ccc(O)cc1)N=Cc1nc(-c2ccccc2)oc1O (stereo not drawn)
inactive: [1] -3.5% | [2] -3.5% | [3] 0.25% | [4] 3% | [5] -6.5% | [6] 0.7%

CC1(C)COC(CCl)OC1
inactive: [1] 27.1% | [2] 17.9% | [3] 11.3% | [4] -16.5% | [5] 1.95% | [6] 30.9%

Cc1nnsc1-c1nc2ccccc2[nH]1
inactive: [1] 22.2% | [2] 1.95% | [3] 9.35% | [4] 20.1% | [5] 32.5% | [6] 38.4%

COc1cccc(Cc2c3cc(OC)ccc3cc[n+]2C)c1
inactive: [1] 33.3% | [2] 10.8% | [3] 34.2% | [4] 27.7% | [5] 59% | [6] 52.7%

CC(=O)CSCc1ccccn1
inactive: [1] 5.05% | [2] 15% | [3] -18.6% | [4] 10.2% | [5] 22.6% | [6] -1.9%

CC[N+](C)(CC)c1cccc(OC(=O)Nc2ccc(OC)cc2)c1
inactive: [1] 6% | [2] 5.25% | [3] 3.35% | [4] -5.7% | [5] 1.05% | [6] 14.3%

OCCCCCCOc1ccc(-c2cc(-c3ccccn3)nc(-c3ccccn3)c2)cc1
active: [5] 70.5%
inactive: [1] 52% | [2] 67.5% | [3] 68.9% | [4] 64.9% | [6] 65.5%

CC(C)(C)OC(=O)c1cccc(C(=O)OC(C)(C)C)c1
inactive: [1] 0.6% | [2] 41.6% | [3] 32.2% | [4] -9.7% | [5] 39.1% | [6] 17.3%
